From PubChem BioAssay (NCI)
This is part of a sample that, as a whole, favours compounds with a hit. Of some 83,000 tested, about 20% had one in any assay.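 How to read the values: 0–100, growth inhibition (40 = 60% inhibited); 0, no net growth; -100 to 0, cell death (-40 = 40% of starting cells died; -100 = all dead).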 A number with no mark means an inactive call. The source made the active and inactive calls.

Each molecule was assayed on U251 CNS (assay: NCI-60 one-dose screen, 48 h (100 = growth as untreated, 0 = no growth, -100 = all killed)). Conditions: 10 µM unless noted.
Procedure: Growth inhibition of the U251 human tumor cell line is measured as a screen for anti-cancer activity. Cells are grown in 96 well plates and exposed to the test compound for 48 hours. Compounds are tested at a single concentration, which is 10^-5 M for most compounds. The reported endpoint is percent growth (GI% or GIPRCNT), where numbers from 0 - 100% represent growth inhibition, and numbers from -100% - 0 represent cell death. For example, a value of 40 represents 60% growth inhibition. A value of 0 means no net growth occurred over the course of the experiment. A value of -40 indicates 40% of cells at the beginning of the experiment died by the end of the experiment. A value of -100 means all cells are dead at the end of the experiment.
NCI-60 Human Tumor Cell Lines Screen was performed using the standard one-dose NCI protocol, which is described in more detail at https://dtp.cancer.gov/discovery_development/nci-60/default.htm.
Compounds with GIPRCNT values below 10 were considered active. Activity score was based on GIPRCNT using the following formula: […]
Score is 0 for GIPRCNT values of 100 or above, 50 for GIPRCNT values of 0, and 100 for GIPRCNT values of -100.
`COc1cc(F)c(/C=C/c2cc(/C=C/c3cc(OC)c(OC)cc3F)on2)cc1OC` showed a growth of 83.1%. In the case of `COc1ccc(C(=O)c2cc(C)c(OC)c(C)c2)c(OC)c1OC(=O)C(Cl)Cl`, the growth was 13.5%. `Cc1ccc(NS(=O)(=O)c2ccc(-c3cnc(C4CC4)o3)cc2)cc1C(F)(F)F` showed a growth of 68.5%. In the case of `CNC(=O)c1cccc(Cn2nc(C)c(NC(=O)c3ccc(COc4ccc(C(F)(F)F)cc4C)cc3)c2C)c1`, the growth was 44.4%. `COc1cc(/C=C\c2cc(OC)c(OC)c(OC)c2)cc(NC(=O)/C=C/c2cc(OC)c(OC)c(OC)c2)c1OC` was tested, and the growth was 71%. With `Cn1c(-c2c(N)n(CCCN3CCOCC3)c3nc(C#N)c(C#N)nc23)nc2ccccc21` the growth was 67.8%. With `NC(=NCCCOc1ccc(F)cc1)Nc1ccc(Cl)cc1` the growth was 76.7%. Work on `NC1[C@H](c2c[nH]c3ccccc23)c2c([nH]c3ccccc23)[C@H]1c1c[nH]c2ccccc12` (stereo not given in full) yielded a growth of 100%. `CC1=CCC(OC(=O)C(C)(O)CCC(O)(C(=O)OC2(C)C=CC(O)(C(C)C)CC2)C(C)C)(C(C)C)CC1` (stereo not given) showed a growth of 98.3%. For `N#C/C(=C\c1ccc([N+](=O)[O-])s1)c1nc2cc(Cl)ccc2s1`, the growth was 1.57% (active). Molecule `O=C(Nc1ccc(-c2ccc3c(c2)NC(=O)/C3=C\c2ccc[nH]2)cc1)NC1CC1` has a growth of 75%. With `COc1cc(/C(C)=C(\c2ccc(Cl)cc2)c2ccc(OCCN(C)C)cc2)ccc1F` the growth was 44.3%. `c1ccc(-c2c(-c3ccccc3)[n+](Cc3ccc4ccccc4c3)c(-c3cccc4ccccc34)n2Cc2ccc3ccccc3c2)cc1` was tested, and the growth was -94.9% (active). With `Cc1cc2c(C(=O)NCC#N)cccc2n1-c1nc2c(c(NCc3ccccc3)n1)CCCC2` the growth was -71% (active). Molecule `CC1(C)NCCC[C@]2(C)[C@H]3CC(=O)[C@H]4[C@@H]5C[C@](C)(CO)CC[C@]5(C)CC[C@@]4(C)[C@]3(C)CC[C@@H]12` has a growth of 91.4%. Work on `COc1ccc(-c2nc([C@@H](C)Sc3nc(N)cc(N)n3)c(C)s2)cc1OCCN1CCOCC1` yielded a growth of 91.8%. Work on `CCCCNC(=O)Oc1ccc(/C(=C(\C)c2ccccc2)c2ccc(OCCN3CCCCC3)cc2)cc1` yielded a growth of 50.7%. `c1ccc(Cn2cnc3ccc(-c4nc(-c5ccc6c(c5)ncn6C5CCCCC5)cn5ccnc45)cc32)cc1` was tested, and the growth was -22.8% (active). `CC(=O)O[C@@H]1C2CCC3C(CC[C@@]4(C)C3CC[C@@H]4C(C)N(C)C)[C@@]2(C)CC[C@@H]1NC(=O)C=C(C)C` (stereo not given in full) was tested, and the growth was 14.9%. With `O=C(/C=C/c1ccc[nH]1)c1ccc(-n2ccc(C(F)(F)F)n2)c(F)c1` the growth was 88.7%. Molecule `CCSCC1CC(O)(c2ccccc2)CC(c2ccc(F)cc2)O1` (stereo not given) has a growth of 20.8%. `COc1cc2c(=O)n(CCN)c3c4cc5c(cc4ccc3c2cc1OC)OCO5` was tested, and the growth was -74.4% (active). Molecule `COc1ccc(C(=O)c2nc3ccccc3n2CC(=O)c2ccc(F)cc2)cc1` has a growth of 90.5%. For `O=C1Nc2ccccc2/C1=C\c1c(-c2ccccc2)nc2ccccn12`, the growth was 62.9%. Work on `Cc1c2cc[nH]c(=O)c2c(C)c2c1[nH]c1cc(OCCN3CCN(C)CC3)ccc12` yielded a growth of 17%. For `N#Cc1cc(-c2nc3ccccc3s2)c(=O)n(NS(=O)(=O)c2ccccc2)c1N`, the growth was 102%. With `CCNc1nc2ccc(Nc3ccnc4cc(Cl)ccc34)cc2[nH]1` the growth was 75.2%. Work on `COc1ccc(/C=C2\Oc3cc(OCCCN4CCCCC4)ccc3C2=O)cc1OC` yielded a growth of 94.2%. Work on `CCN1C(=O)/C(=C/C(=O)OC)S/C1=N\NC(=O)c1cc2ccc1/C=C\c1ccc(cc1)/C=C\2` yielded a growth of 84.4%. Molecule `N#Cc1c(-c2cccc([N+](=O)[O-])c2)nc(SCC(=O)c2ccc(Cl)cc2)[nH]c1=O` has a growth of 97.3%. With `COCCCN1CC(O)=C(c2nc(-c3ccc(C)cc3)cs2)C1=N` the growth was 100%. `CCN1Cc2nc3sc(C)c(C)c3c(=O)n2C=C1C` showed a growth of 24.3%. In the case of `Cc1nnc2c(Cc3ccccc3)nc3ccccc3n12`, the growth was 101%. Molecule `CCOC(=O)Oc1c(OC)cc(C(=O)c2ccc(OC)c(OC(=O)CCl)c2OC)cc1OC` has a growth of 19%. In the case of `OC(c1cccc(C(F)(F)F)c1)c1cnccc1NC1CCCCC1` (stereo not given), the growth was 76%. `C=C(C)[C@@H]1CC[C@]2(C(=O)N3CCN(C)CC3)CC[C@]3(C)[C@H](CC[C@@H]4[C@@]5(C)CC[C@H](OCCC#N)C(C)(C)[C@@H]5CC[C@]43C)[C@@H]12` was tested, and the growth was 43.9%. In the case of `COc1cc2c(=O)n(CCN(C)C)c3c4cc5c(cc4ccc3c2cc1OC)OCO5`, the growth was -4.24% (active). `O=C(CCN1CCCC1)Nc1ccc2c(Nc3ccc(Br)cc3)c3ccccc3nc2c1` was tested, and the growth was -51% (active). For `COC(=O)N[C@H]1CCc2c(Cl)c(OC)c(OC)c(OC)c2-c2ccc(SC)c(=O)cc21`, the growth was 21.5%. `O=c1[nH]nc(-c2ccccc2)c2sc3ncc(-c4ccc(Br)cc4)n3c12` gave a growth of 38.9%.
